# In PubChem BioAssay AID1274 (Emory University Molecular Libraries Screening Center, 2008):
# Among all 220,000 compounds or so, about 1,100 (0.5%) were called active. The full list was thinned out, with actives kept by preference. Unmarked numbers belong to inactive results.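 The calls were made as follows: active = inhibition above about 30% (limit read from the data); inactive = the rest.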
# Molecular target: Neutrophil cytosol factor 1 (Homo sapiens) (UniProt P14598)
# Assay: blockers of p47phox binding to p22phox – biochemical, uHTS, NADPH oxidase regulatory subunit, primary screen (AID 1274);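 also: 0% = p47phox with labelled peptide and 100% = labelled peptide alone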
# Conditions: p47phox/p22phox peptide binding, fluorescence polarization, 2 h; at 24.7 µM; stronger effect = higher value
# Chain of Neutrophil cytosol factor 1 (Homo sapiens) (P14598 whole entry, looked up): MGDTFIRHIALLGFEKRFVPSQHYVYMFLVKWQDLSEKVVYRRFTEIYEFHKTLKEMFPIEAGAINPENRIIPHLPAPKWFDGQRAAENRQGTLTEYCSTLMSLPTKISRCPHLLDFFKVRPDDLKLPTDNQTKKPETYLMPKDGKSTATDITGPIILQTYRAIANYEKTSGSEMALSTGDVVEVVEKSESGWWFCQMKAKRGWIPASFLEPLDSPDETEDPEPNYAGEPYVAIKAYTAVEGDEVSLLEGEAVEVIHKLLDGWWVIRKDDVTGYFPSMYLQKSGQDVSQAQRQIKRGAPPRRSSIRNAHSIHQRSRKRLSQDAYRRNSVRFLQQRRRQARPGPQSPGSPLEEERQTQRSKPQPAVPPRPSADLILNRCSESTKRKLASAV
row,SMILES,inhibition
1,C[N+](C)(C)CCNC(=O)c1c(O)c2c([nH]c1=O)CCCC2,31.8% (active)
2,CC1CC(NC(=O)/C(C#N)=C/c2ccc[nH]2)CC(C)(C)C1 (stereo not drawn),-2.3%
3,CCOc1ccc(C(=O)NCCCN2CCCC2=O)cc1,-1.06%
4,CC(=O)c1c(C)[nH]c(C(=O)Nc2cc(S(=O)(=O)N(C)C)ccc2C)c1C,-11.1%
5,CC1=C/C(=N\OS(=O)(=O)c2ccccc2)C=CC1=O,53.2% (active)
6,CCN(C(=O)COC(=O)/C=C/c1nc2ccccc2s1)C1CCS(=O)(=O)C1 (stereo not drawn),-4.73%
7,O=[N+]([O-])c1ccc2c(c1)C(O)n1nc(-c3ccccc3)nc1S2 (stereo not drawn),-0.84%
8,O=C1NC[C@@H](Cc2ccc(O)cc2)N(CCc2cccc(F)c2)C1=O,-6.81%
9,COc1ccc(NC(=O)COC(=O)c2ccncc2)c(OC)c1,-5.21%
10,Oc1ccc(N2CCN(C(=S)NCc3ccccc3)CC2)cc1,-4.47%
11,NC(=O)N1CCc2ccccc21,3.78%
12,CC(C)OCCCNc1ncnc2c1[nH]c1ccc(F)cc12,-10.6%
13,Fc1ccccc1Cn1cnc(NC(=S)NCCc2ccccc2)n1,5.03%
14,O=C1CN(C(=O)CN2C(=O)NC3(CCCCC3)C2=O)c2ccccc2N1,-8.11%
15,CC1=C(C)C(=O)OC(C(C)C2CCC3C4CC=C5CC(OC6OC(COC7OC(CO)C(O)C(O)C7O)C(O)C(O)C6O)CC(O)C5(C)C4CCC23C)C1 (stereo not drawn),-3.03%
16,CCOC(=O)C1(S(=O)(=O)c2ccccc2)CCN(Cc2ccccc2)CC1,-0.94%
17,Nc1nnnn1/N=C/c1cccs1,-3.56%
18,CCc1nc2sc(C(=O)O)c(N)c2c2c1CCCC2,3.39%
19,C=CCN1CC(C)/C(=N\O)CC1C (stereo not drawn),-0.6%
20,O=[N+]([O-])c1ccc(N=Cc2c(O)ccc3ccccc23)cc1,64.5% (active)
21,COC(=O)[C@H](Cc1ccccc1)NC(=O)Nc1ccc(OC)cc1,-13.5%
22,NC(=O)NC(=O)CSc1nc2cc([N+](=O)[O-])ccc2n1-c1cccc(C(F)(F)F)c1,-1.12%
23,O=C(Cc1cccs1)Nc1nnc(SCc2ccc(F)cc2)s1,-11.1%
24,Oc1ccc(N=Cc2c(O)ccc3ccccc23)cc1,-7.4%
25,Cc1ccc(C)c2[nH]c(=O)c(CN(Cc3cccnc3)C(=S)NCc3ccco3)cc12,40.3% (active)
26,CC(=O)NC(CC(=O)Nc1nccs1)c1ccccc1 (stereo not drawn),1.69%
27,Cc1cc(C)n2nc(SCC(=O)NC(=O)NCc3ccco3)nc2n1,65.5% (active)
28,O=C(Nc1ccccc1)N(Cc1cccnc1)Cc1ccco1,-9.87%
